PubChem BioAssay (NCI)
Compounds without any hit were thinned out: in the full panel of roughly 83,000, 20% have a hit.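 How to read the values: 0–100, growth inhibition (40 = 60% inhibited); 0, no net growth; -100 to 0, cell death (-40 = 40% of starting cells died; -100 = all dead).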 Activity calls are given as the source filed them. The calls were made as follows: active = growth percent below 10; inactive = the rest.

Key:
Assay in all cases: NCI-60 one-dose screen, 48 h (100 = growth as untreated, 0 = no growth, -100 = all killed)
Conditions in all cases: 10 µM
EKVX NSCLC = system: EKVX NSCLC
SN12C renal = system: SN12C renal
UO-31 renal = system: UO-31 renal
TK-10 renal = system: TK-10 renal
ACHN renal = system: ACHN renal
CAKI-1 renal = system: CAKI-1 renal
A498 renal = system: A498 renal
OVCAR-8 ovarian = system: OVCAR-8 ovarian
OVCAR-5 ovarian = system: OVCAR-5 ovarian
OVCAR-4 ovarian = system: OVCAR-4 ovarian
SK-OV-3 ovarian = system: SK-OV-3 ovarian
IGROV1 ovarian = system: IGROV1 ovarian
OVCAR-3 ovarian = system: OVCAR-3 ovarian
HS 578T breast = system: HS 578T breast
NCI/ADR-RES ovarian = system: NCI/ADR-RES ovarian
T-47D breast = system: T-47D breast
MOLT-4 leukemia = system: MOLT-4 leukemia
SR leukemia = system: SR leukemia
RPMI-8226 leukemia = system: RPMI-8226 leukemia
CCRF-CEM leukemia = system: CCRF-CEM leukemia

Measured: growth

COc1ccc(NC(=O)CSc2nc3ccccc3c(=O)n2CCc2ccccc2)cc1
inactive: EKVX NSCLC 75.2% | SN12C renal 79% | UO-31 renal 90.2% | TK-10 renal 109% | ACHN renal 93.4% | CAKI-1 renal 87.5% | A498 renal 101% | OVCAR-8 ovarian 60.7% | OVCAR-5 ovarian 101% | OVCAR-4 ovarian 97% | SK-OV-3 ovarian 75.5% | IGROV1 ovarian 82.3% | OVCAR-3 ovarian 90.4% | HS 578T breast 51.2% | NCI/ADR-RES ovarian 85.2% | T-47D breast 93.3%

Nc1ncn(C2OC(CO)C(O)C2O)c(=O)n1 (centres undefined)
inactive: EKVX NSCLC 44.9% | SN12C renal 17.4% | A498 renal 19% | OVCAR-5 ovarian 85.9% | SK-OV-3 ovarian 12.3% | NCI/ADR-RES ovarian 15.1% | T-47D breast 10.6%
active: UO-31 renal 0.167% | TK-10 renal 4.79% | ACHN renal -21.7% | CAKI-1 renal -2.03% | MOLT-4 leukemia 0.695% | SR leukemia -1.52% | RPMI-8226 leukemia -25.4% | OVCAR-4 ovarian -30.3% | IGROV1 ovarian -39.8% | OVCAR-3 ovarian -13.7% | HS 578T breast 3.64%

COc1ccc2c(c1)sc1nc(-c3ccccc3)c(-c3ccsc3)n12
inactive: EKVX NSCLC 40.8% | SN12C renal 50.2% | UO-31 renal 37.8% | TK-10 renal 46.1% | ACHN renal 54.2% | CAKI-1 renal 27.9% | MOLT-4 leukemia 36.4% | RPMI-8226 leukemia 15.2% | OVCAR-8 ovarian 30.8% | OVCAR-5 ovarian 51.6% | OVCAR-4 ovarian 62.8% | SK-OV-3 ovarian 23.5% | IGROV1 ovarian 31.1% | T-47D breast 57%
active: A498 renal -7.5% | SR leukemia 6.49% | OVCAR-3 ovarian -51.6% | HS 578T breast 3.75% | NCI/ADR-RES ovarian 9.35%

O=C(N/N=C\c1cc(Cl)ccc1[N+](=O)[O-])c1ccco1
inactive: EKVX NSCLC 106% | SN12C renal 99.8% | UO-31 renal 104% | TK-10 renal 128% | ACHN renal 105% | CAKI-1 renal 89.5% | CCRF-CEM leukemia 102% | MOLT-4 leukemia 93.6% | SR leukemia 123% | RPMI-8226 leukemia 109% | OVCAR-8 ovarian 101% | OVCAR-5 ovarian 118% | OVCAR-4 ovarian 105% | SK-OV-3 ovarian 130% | IGROV1 ovarian 127% | OVCAR-3 ovarian 107% | HS 578T breast 100% | NCI/ADR-RES ovarian 100% | T-47D breast 83.7%

CSc1cc(SC)ncn1
inactive: EKVX NSCLC 107% | SN12C renal 94.4% | UO-31 renal 86.7% | TK-10 renal 94% | ACHN renal 107% | CAKI-1 renal 106% | A498 renal 98.8% | CCRF-CEM leukemia 94% | MOLT-4 leukemia 105% | SR leukemia 98.2% | OVCAR-8 ovarian 105% | OVCAR-5 ovarian 105% | OVCAR-4 ovarian 113% | SK-OV-3 ovarian 104% | IGROV1 ovarian 116% | OVCAR-3 ovarian 124% | NCI/ADR-RES ovarian 118% | T-47D breast 105%

CC(C)=CCc1ccc(O)c(=O)cc1C(C)C
inactive: EKVX NSCLC 13.8% | SN12C renal 25% | TK-10 renal 18.3% | ACHN renal 24.8% | A498 renal 52.6% | OVCAR-8 ovarian 12.4% | OVCAR-5 ovarian 52.4% | OVCAR-4 ovarian 31.2% | SK-OV-3 ovarian 18.5% | OVCAR-3 ovarian 43.4% | HS 578T breast 72.7%
active: UO-31 renal -10.4% | CAKI-1 renal -8.29% | CCRF-CEM leukemia 9.68% | MOLT-4 leukemia 8.5% | SR leukemia 5.25% | IGROV1 ovarian 1.88% | NCI/ADR-RES ovarian 1.61%

c1ccc2c(c1)oc1c3c(ccc12)NCCC3
inactive: EKVX NSCLC 59.5% | SN12C renal 87.4% | UO-31 renal 65.9% | TK-10 renal 135% | ACHN renal 101% | CAKI-1 renal 97.4% | A498 renal 77.3% | CCRF-CEM leukemia 96% | MOLT-4 leukemia 97.5% | RPMI-8226 leukemia 93.8% | OVCAR-8 ovarian 98.2% | OVCAR-5 ovarian 102% | OVCAR-4 ovarian 94.3% | SK-OV-3 ovarian 107% | IGROV1 ovarian 98.6% | OVCAR-3 ovarian 103% | HS 578T breast 109% | NCI/ADR-RES ovarian 97.7% | T-47D breast 59.9%

O=C1/C(=C\c2cn(C(=O)c3ccc(Cl)cc3)c3ccccc23)c2ccccc2N1C(=O)c1ccc(Cl)cc1
inactive: EKVX NSCLC 70.7% | SN12C renal 80.8% | UO-31 renal 64.4% | TK-10 renal 55.3% | ACHN renal 63.3% | CAKI-1 renal 73.8% | A498 renal 81.1% | MOLT-4 leukemia 61.5% | SR leukemia 56.1% | RPMI-8226 leukemia 57.5% | OVCAR-8 ovarian 78.7% | OVCAR-5 ovarian 115% | OVCAR-4 ovarian 72% | SK-OV-3 ovarian 77% | IGROV1 ovarian 80% | OVCAR-3 ovarian 84.3% | NCI/ADR-RES ovarian 83.4% | T-47D breast 61.7%

O=C(/C=C/c1cc2ccccc2[nH]c1=O)c1ccc2c(c1)OCO2
inactive: EKVX NSCLC 95.9% | SN12C renal 93.5% | UO-31 renal 63.7% | TK-10 renal 97.3% | ACHN renal 103% | CAKI-1 renal 118% | A498 renal 97.6% | MOLT-4 leukemia 66% | SR leukemia 52.5% | OVCAR-8 ovarian 96.1% | OVCAR-5 ovarian 104% | OVCAR-4 ovarian 88% | SK-OV-3 ovarian 102% | IGROV1 ovarian 92.5% | OVCAR-3 ovarian 102% | HS 578T breast 93.8% | NCI/ADR-RES ovarian 105% | T-47D breast 72.2%

COc1cc(/C=N/NC(=O)c2ccccc2Nc2ccnc(C(F)(F)F)c2)ccc1O
inactive: EKVX NSCLC 106% | SN12C renal 122% | UO-31 renal 98.1% | TK-10 renal 147% | ACHN renal 111% | A498 renal 116% | RPMI-8226 leukemia 90.8% | OVCAR-8 ovarian 101% | OVCAR-5 ovarian 116% | SK-OV-3 ovarian 98.9% | IGROV1 ovarian 123% | OVCAR-3 ovarian 109% | HS 578T breast 97.4% | NCI/ADR-RES ovarian 143% | T-47D breast 116%
active: CAKI-1 renal -21.2% | MOLT-4 leukemia -89.5% | SR leukemia -48.1%

O=C(N/N=C/c1ccccc1O)C(O)(c1ccccc1)c1ccccc1
inactive: EKVX NSCLC 20% | SN12C renal 66.3% | UO-31 renal 23.7% | TK-10 renal 53.9% | ACHN renal 35.5% | CAKI-1 renal 23% | CCRF-CEM leukemia 24.7% | MOLT-4 leukemia 31.2% | SR leukemia 42.6% | RPMI-8226 leukemia 62% | OVCAR-8 ovarian 60.1% | OVCAR-5 ovarian 73.9% | OVCAR-4 ovarian 26.7% | SK-OV-3 ovarian 66.9% | IGROV1 ovarian 43.7% | HS 578T breast 74% | NCI/ADR-RES ovarian 35.9%
active: OVCAR-3 ovarian 8.52%

O=C(O)CN1C(=O)c2cccc3cccc(c23)C1=O
inactive: EKVX NSCLC 82.6% | SN12C renal 95.4% | UO-31 renal 97.1% | TK-10 renal 114% | ACHN renal 101% | CAKI-1 renal 89% | A498 renal 85.9% | MOLT-4 leukemia 115% | SR leukemia 112% | OVCAR-8 ovarian 98.8% | OVCAR-5 ovarian 105% | OVCAR-4 ovarian 100% | SK-OV-3 ovarian 94% | IGROV1 ovarian 111% | OVCAR-3 ovarian 118% | HS 578T breast 108% | NCI/ADR-RES ovarian 102% | T-47D breast 90.1%

c1ccc2c(c1)oc1c3cccnc3ccc21
inactive: EKVX NSCLC 64.4% | SN12C renal 93.2% | UO-31 renal 44.2% | TK-10 renal 118% | ACHN renal 87.9% | CAKI-1 renal 84.1% | A498 renal 87.2% | MOLT-4 leukemia 61.4% | RPMI-8226 leukemia 97.1% | OVCAR-8 ovarian 99.7% | OVCAR-5 ovarian 100% | OVCAR-4 ovarian 83% | SK-OV-3 ovarian 87.7% | IGROV1 ovarian 54.4% | OVCAR-3 ovarian 106% | HS 578T breast 93.1% | NCI/ADR-RES ovarian 99.7% | T-47D breast 39%

CO/N=C(/C(=O)NC1C(=O)N2C(C(=O)O)=C(COC(N)=O)CSC12)c1ccco1 (centres undefined)
inactive: EKVX NSCLC 99.4% | SN12C renal 104% | UO-31 renal 83.3% | TK-10 renal 104% | ACHN renal 98.3% | CAKI-1 renal 91.3% | A498 renal 102% | MOLT-4 leukemia 111% | SR leukemia 106% | OVCAR-8 ovarian 108% | OVCAR-5 ovarian 108% | OVCAR-4 ovarian 106% | SK-OV-3 ovarian 114% | IGROV1 ovarian 109% | OVCAR-3 ovarian 122% | HS 578T breast 116% | NCI/ADR-RES ovarian 110% | T-47D breast 101%

CCn1cc(C(=O)O)c(=O)c2cnc(N3CCCC3)nc21
inactive: EKVX NSCLC 93.7% | SN12C renal 110% | UO-31 renal 74.8% | TK-10 renal 116% | ACHN renal 100% | CAKI-1 renal 85.8% | A498 renal 87.6% | MOLT-4 leukemia 108% | SR leukemia 110% | OVCAR-8 ovarian 101% | OVCAR-5 ovarian 103% | OVCAR-4 ovarian 105% | SK-OV-3 ovarian 108% | IGROV1 ovarian 103% | OVCAR-3 ovarian 119% | HS 578T breast 99.9% | NCI/ADR-RES ovarian 102%

O=C(Nc1ccncc1)C(=O)c1cn(S(=O)(=O)c2cccc(Cl)c2)c2ccccc12
inactive: EKVX NSCLC 52.3% | SN12C renal 75.5% | UO-31 renal 57.7% | TK-10 renal 87.6% | ACHN renal 82.8% | CAKI-1 renal 63.8% | A498 renal 69.4% | MOLT-4 leukemia 53.1% | SR leukemia 12% | RPMI-8226 leukemia 47.2% | OVCAR-8 ovarian 76.2% | OVCAR-4 ovarian 74.8% | SK-OV-3 ovarian 96.6% | IGROV1 ovarian 52.7% | OVCAR-3 ovarian 45.7% | HS 578T breast 86.8% | NCI/ADR-RES ovarian 43.6% | T-47D breast 70%

N#CCCN(NC(=O)OCc1ccccc1)C(=O)OCc1ccccc1
inactive: EKVX NSCLC 91.8% | SN12C renal 106% | UO-31 renal 80.7% | TK-10 renal 120% | ACHN renal 102% | CAKI-1 renal 88.4% | CCRF-CEM leukemia 99% | MOLT-4 leukemia 97.1% | SR leukemia 107% | RPMI-8226 leukemia 110% | OVCAR-8 ovarian 99% | OVCAR-5 ovarian 108% | OVCAR-4 ovarian 111% | SK-OV-3 ovarian 122% | IGROV1 ovarian 118% | OVCAR-3 ovarian 118% | HS 578T breast 103% | NCI/ADR-RES ovarian 105% | T-47D breast 109%

O=C1CC[C@@H]2CCCC[C@@H]2C1
inactive: EKVX NSCLC 99.1% | SN12C renal 95.9% | UO-31 renal 75.2% | TK-10 renal 114% | ACHN renal 100% | CAKI-1 renal 102% | A498 renal 108% | MOLT-4 leukemia 96.5% | SR leukemia 94.7% | OVCAR-8 ovarian 109% | OVCAR-5 ovarian 101% | SK-OV-3 ovarian 99.4% | IGROV1 ovarian 105% | OVCAR-3 ovarian 132% | HS 578T breast 110% | NCI/ADR-RES ovarian 110% | T-47D breast 93.5%
